Experiment [1] can be described thus: A CellTox Green Cytotoxicity Assay to monitor cytotoxicity in HEK293 cells - 40 hour (AID 1224871). Note: nearly all actives have a fitted effect of over 45% in size. The procedure, abridged:
(§1)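 HEK293 cells, 600/well, were preincubated 5 hours and then exposed to compounds at 37 C for up to 40 hours. A cell-impermeant cyanine dye staining dead-cell DNA was read by fluorescence at 0, 8, 16, 24, 32 and 40 h time points.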

A short description of experiment [2]: qHTS RealTime-Glo MT Cell Viability Assay in HEK293 cells - 16 hour (AID 1224872). Note: top concentration of the series differs between compounds; nearly all actives have a fitted effect of over 50% in size. The procedure, abridged:
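HEK293 cells seeded with NanoLuc/prosubstrate reagent, rested 5 h at 37 C, then dosed and kept at 37 C up to 40 h. Nonlytic real-time luminescence from viable cells read at 0, 8, 16, 24, 32 and 40 h.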
(In general: Quantitative high-throughput screening tests each substance at several concentrations.)

Experiment [3] in a line: qHTS RealTime-Glo MT Cell Viability Assay in HepG2 cells - 8 hour (AID 1224873). Note: nearly all actives have a fitted effect of over 55% in size. Note: potency is the fitted concentration of half-maximal effect. An outline of the steps:
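Real-time viability: cells seeded at 600 per well together with NanoLuc and cell-permeant prosubstrate, compounds added after 5 h incubation. Luminescence tracked at 0, 8, 16, 24, 32 and 40 h of exposure.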

Experiment [4] is described as follows: qHTS RealTime-Glo MT Cell Viability Assay in HEK293 cells - 40 hour (AID 1224874). Note: nearly all actives have a fitted effect of over 50% in size. The conditions noted are these: RealTime-Glo luminescence; max response: stronger effect = lower value. An outline of the steps: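 600 cells/well were plated with the nonlytic NanoLuc/prosubstrate reagent, pre-incubated 5 h, then given 23 nL of compound in DMSO. Incubation at 37 C for 40 h, with luminescence from viable-cell-reduced substrate read repeatedly from 0 h.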

The nature of experiment [5]: A CellTox Green Cytotoxicity Assay to monitor cytotoxicity in HEK293 cells - 24 hour (AID 1224875). Note: series mostly up to about 77 µM; nearly all actives have a fitted effect of over 45% in size. The procedure, abridged:
as §1

Experiment [6] in a line: A CellTox Green Cytotoxicity Assay to monitor cytotoxicity in HepG2 cells - 16 hour (AID 1224876). Note: nearly all actives have a fitted effect of over 45% in size. The procedure, abridged:
(§2)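 HepG2 cells, 600/well, preincubated 5 h with CellTox Green dye, then exposed to Tox21 compounds in DMSO at 37 C for up to 40 h. Dead-cell DNA fluorescence read at the indicated time point.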

The nature of experiment [7]: qHTS RealTime-Glo MT Cell Viability Assay in HepG2 cells - 32 hour (AID 1224877). Note: nearly all actives have a fitted effect of over 55% in size. An outline of the steps: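 HepG2 cells (600/well) were dispensed with RealTime-Glo reagents, incubated 5 h at 37 °C, then treated with compounds in DMSO for up to 40 h. Nonlytic NanoLuc luminescence reflecting viable cells was read at each stated time point.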
The nature of experiment [8]: A CellTox Green Cytotoxicity Assay to monitor cytotoxicity in HepG2 cells - 24 hour (AID 1224878). Note: nearly all actives have a fitted effect of over 45% in size. Note: potency is the fitted concentration of half-maximal effect. The procedure, abridged:
as §2

A short description of experiment [9]: A CellTox Green Cytotoxicity Assay to monitor cytotoxicity in HepG2 cells - 40 hour (AID 1224879). Note: nearly all actives have a fitted effect of over 40% in size. Note: potency is the fitted concentration of half-maximal effect. An outline of the steps:
as §2

Values joined by “and” are separate entries in the source; they are usually repeats but may differ in a detail not shown here. Identical values can stand only once. Inconclusive results are not listed. A structure can be active in one record and inactive in another. Active and inactive are the calls of the source. Calls come from the whole dose curve; as a rule, active = well fitted curve in the direction sought with a large enough effect in the repeat runs; inconclusive = weak or mixed curves; inactive = no such curve, though single readings can be large; an effect the other way counts as inactive or inconclusive.
% is set by controls: 0 for no effect and ±100 for the full control effect.

Consider `C[Si]1(C)O[Si](C)(C)O[Si](C)(C)O[Si](C)(C)O1`, for which the Potency entry in experiment [1], in experiment [2], in [3], in experiment [5], in experiment [8] and in experiment [9] was “inactive” in each case. In addition, the max response in [4] was 3.24% (inactive) and 9.03% (inactive). For the same compound, the compound was called inactive in experiment [6] and in experiment [7].
On to `CCNc1ccccc1`, for which the Potency entry in experiment [1], in experiment [2], in [3], in [5], in experiment [8] and in experiment [9] was “inactive” in each case. The max response in experiment [4] is 0.38% (inactive) and 24% (inactive). Also, the outcome in experiment [6] and in experiment [7] was inactive.
Regarding `O=C1CCCC1`, the Potency result in experiment [1], in experiment [2], in experiment [3], in [5], in experiment [8] and in experiment [9] was “inactive” throughout. The max response in experiment [4] is -0.988% (inactive) and 5.09% (inactive). The result in [6] and in [7] was inactive.
Regarding `OCc1ccccc1`, the Potency entry in experiment [1], in experiment [2], in experiment [3], in [5], in [8] and in experiment [9] was “inactive” in each case. Also, the max response in experiment [4] is -3.29% (inactive) and 13.4% (inactive). The call in [6] and in experiment [7] was inactive.
Turning to `CC(=O)Oc1ccc(C)cc1`, the Potency entry in experiment [1], in [2], in experiment [3], in experiment [5], in experiment [8] and in experiment [9] was “inactive” each time. Also, in [4], the max response is 7.12% (inactive) and 1.96% (inactive). Further, the compound was classed as inactive in experiment [6] and in [7].
Turning to `CC(C)OC(=O)COc1ccc(Cl)cc1Cl`, the Potency entry in experiment [1], in [2], in [3], in experiment [5], in experiment [8] and in experiment [9] was “inactive” throughout. Further, in experiment [4], the max response is 8.21% (inactive) and -2.23% (inactive). The compound was called inactive in experiment [6] and in [7].
Take `COCCCN`: the Potency result in [1], in experiment [2], in experiment [3], in experiment [5], in [8] and in [9] was “inactive” each time. For the same compound, the max response in experiment [4] is 3.35% (inactive) and 3.08% (inactive). Moreover, the result in experiment [6] and in [7] was inactive.
For `CC(O)CC(C)(C)O` (centres undefined), the Potency entry in experiment [1], in experiment [2], in [3], in [5], in experiment [8] and in experiment [9] was “inactive” each time. Besides, the max response in experiment [4] was 13.3% (inactive) and 0.19% (inactive). Besides, the compound was called inactive in experiment [6] and in experiment [7].
For `O=C(O)Cn1c(=O)n(Cc2ccc(Br)cc2F)c(=O)c2ccc(Cl)cc21`, the Potency entry in [1], in [2], in [5], in experiment [8] and in experiment [9] was “inactive” in each case. Moreover, the Potency in experiment [3] was 21.9 µM (active) and 8.49 µM (active). Also, the outcome in experiment [6] was inactive.
With `Cc1ccc2ncccc2c1`, the Potency result in experiment [1], in experiment [2], in [3], in experiment [5], in experiment [8] and in [9] was “inactive” in each case. Also, in [4], the max response is 0.634% (inactive) and 3.71% (inactive). In addition, the result in experiment [6] and in experiment [7] was inactive.
Turning to `CCCCCCCCCCCCCCCCO`, the Potency result in experiment [1], in experiment [2], in experiment [3], in experiment [5], in [8] and in experiment [9] was “inactive” in each case. Moreover, in experiment [4], the max response was -1.41% (inactive). Further, the compound was called inactive in experiment [6] and in [7].
`Clc1ccccn1`: the Potency result in experiment [1], in [2], in experiment [3], in experiment [5], in [8] and in [9] was “inactive” in each case. The max response in experiment [4] was 5.77% (inactive) and 7.16% (inactive). The result in experiment [6] and in experiment [7] was inactive.
Consider `CC(=O)OCCOC(C)=O`, for which the Potency entry in experiment [1], in experiment [2], in experiment [3], in experiment [5], in experiment [8] and in experiment [9] was “inactive” in each case. Besides, in experiment [4], the max response is -0.882% (inactive) and 2.01% (inactive). The result in experiment [6] and in experiment [7] was inactive.
For `C[C@]12CCC(=O)C=C1CC[C@@H]1[C@@H]2[C@@H](O)C[C@@]2(C)[C@H]1CC[C@]2(O)C(=O)CO`, the Potency result in [1], in experiment [5], in [8] and in experiment [9] was “inactive” in each case. Also, the outcome in experiment [6] was inactive.
Consider `C=CC[N+](C)(C)CC=C`, for which the Potency entry in experiment [1], in experiment [2], in experiment [3], in experiment [5], in experiment [8] and in [9] was “inactive” in each case. Also, in [4], the max response was 2.31% (inactive) and 7.96% (inactive). For the same compound, the result in experiment [6] and in [7] was inactive.
As to `CCCCC(C=O)CC` (centres undefined), the Potency result in [1], in experiment [2], in experiment [3] and in experiment [5] was “inactive” each time. The max response in [4] is -0.352% (inactive) and 2.13% (inactive). The result in experiment [6] and in experiment [7] was inactive. Besides, the Potency entry was “inactive and 14.6 µM (active)” in experiment [8]; “inactive and 14.6 µM (active)” in experiment [9].
With `OCc1cccc(Oc2ccccc2)c1`, the Potency result in experiment [1], in [2], in experiment [3], in experiment [5], in [8] and in [9] was “inactive” each time. In addition, the max response in [4] is -0.677% (inactive) and -9.74% (inactive). The compound was classed as inactive in experiment [6] and in experiment [7].
`CC(C)CC(C)O` (centres undefined): the Potency entry in [1], in experiment [2], in [3], in experiment [5], in [8] and in experiment [9] was “inactive” throughout. For the same compound, the max response in experiment [4] is 6.34% (inactive) and 7.03% (inactive). The compound was called inactive in experiment [6] and in [7].
Turning to `N[C@H](Cc1c[nH]c2ccccc12)C(=O)O`, the Potency entry in experiment [1], in [2], in experiment [3], in [5], in experiment [8] and in experiment [9] was “inactive” each time. The max response in experiment [4] is 20.7% (inactive) and 3.97% (inactive). Besides, the call in [6] and in [7] was inactive.
As to `CCCCCCO`, the Potency result in experiment [1], in experiment [2], in experiment [3], in experiment [5], in experiment [8] and in experiment [9] was “inactive” throughout. Moreover, the max response in [4] was -0.525% (inactive) and 0.519% (inactive). In addition, the outcome in [6] and in [7] was inactive.
As for `C=CC(=O)OCCC(=O)O`, the Potency result in experiment [1], in experiment [2], in [3], in [5], in experiment [8] and in experiment [9] was “inactive” each time. Also, the max response in [4] was -1.71% (inactive) and -0.811% (inactive). Further, the compound was called inactive in experiment [6] and in experiment [7].
In the case of `COc1cc(OC)c(C(=O)CCCN2CCCC2)c(OC)c1`, the Potency result in experiment [1], in experiment [2], in [3], in [5], in [8] and in experiment [9] was “inactive” each time. Further, the max response in [4] was -11.2% (inactive) and -1.98% (inactive). Besides, the outcome in experiment [6] and in experiment [7] was inactive.
With `NCCN1CCNCC1`, the Potency result in experiment [1], in [2], in [3], in experiment [5], in experiment [8] and in experiment [9] was “inactive” in each case. For the same compound, the max response in experiment [4] was 1.25% (inactive) and -21.7% (inactive). Further, the compound was called inactive in [6] and in experiment [7].
`O=S(=O)(O)c1ccc(N=Nc2c(O)ccc3cc(S(=O)(=O)O)ccc23)cc1`: the Potency result in experiment [1], in experiment [3], in [5], in [8] and in experiment [9] was “inactive” each time. In addition, the max response in [4] is -20% (inactive). Also, in experiment [6], the result was inactive.
For `O=C(O)/C=C/C(=O)O`, the Potency result in experiment [1], in [2], in experiment [3], in [5], in experiment [8] and in [9] was “inactive” throughout. Also, the max response in [4] is -4.18% (inactive) and -12.4% (inactive). Also, the outcome in experiment [6] and in experiment [7] was inactive.
Regarding `CC(=O)OC1CC(C)OC(C)O1` (centres undefined), the Potency result in [1], in [2], in experiment [3], in experiment [5], in [8] and in experiment [9] was “inactive” throughout. Besides, the max response in experiment [4] was 5.08% (inactive) and 9.58% (inactive). The compound was called inactive in experiment [6] and in experiment [7].
Turning to `CC(C)(Oc1ccc(CCNC(=O)c2ccc(Cl)cc2)cc1)C(=O)O`, the Potency entry in experiment [1], in [2], in experiment [3], in experiment [5], in experiment [8] and in experiment [9] was “inactive” each time. In addition, the max response in experiment [4] was 3% (inactive) and 2.4% (inactive). For the same compound, the outcome in [6] and in [7] was inactive.
Regarding `CN(C)CCOC(=O)COc1ccc(Cl)cc1`, the Potency entry in experiment [1], in experiment [2], in experiment [3], in experiment [5], in experiment [8] and in experiment [9] was “inactive” in each case. Also, in [4], the max response was -6.44% (inactive) and 0.203% (inactive). The result in [6] and in [7] was inactive.

The values are drawn from PubChem BioAssay (Tox21).
